Results: PubChem BioAssay AID1117319 (Southern Research Institute, 2015)
Values joined by “and” are separate entries in the source; they are usually repeats but may differ in a detail not shown here. Equal entries are not always repeated. The campaign covered roughly 260,000 compounds. About 1,500 (0.58%) were called active. Not shown: some 5% with an inconclusive outcome.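 The calls were made as follows: active = inhibition above a set limit at one or more doses, reproduced on every date tested; inconclusive = results disagree between test dates, or hit never tested in dose response; inactive = the rest.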 The list is a sample of the results. Results with a measured potency or affinity are listed apart.

Biological target: Virion infectivity factor (Human immunodeficiency virus type 1 group M subtype B (isolate BH10)) + Virion infectivity factor (Human immunodeficiency virus type 1 group M subtype B (isolate BRU/LAI)) + Virion infectivity factor (Human immunodeficiency virus type 1 group M subtype B (isolate PCV12)) + Virion infectivity factor (Human immunodeficiency virus type 1 group M subtype B (isolate HXB2)) + DNA dC->dU-editing enzyme APOBEC-3G (Homo sapiens) (UniProt P69720+P69721+P69722+P69723+Q9HC16)
Experiment: HIV-1 Vif–A3G interaction blockers – biochemical, TR-FRET, GST-Vif 1-94, biotin-A3G peptide, dose response retest, primary screen (AID 1117319);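 also: Vif residues 1-94 fused to GST binding biotinylated APOBEC3G peptide 110-148; 0% = full assay without inhibitor and 100% = GST in place of GST-Vif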
Conditions: TR-FRET GST-Vif / biotin-A3G peptide binding; stronger effect = higher value

inhibition, inactive:
COc1ccc(C2NC(Cc3ccccc3)(C(=O)O)C3C(=O)N(c4ccccc4OC)C(=O)C23)cc1 (stereo unspecified) -0.26%
CCOC(=O)c1cnc2nc(SC)nn2c1N 4.24%
C=CCn1c(N2CCOCC2)nc2c1c(=O)[nH]c(=O)n2C 1.7%
COCCn1c(Sc2nc(C)cs2)nc2c1c(=O)[nH]c(=O)n2C -3.29%
C=CCn1c(Sc2nnc(C)s2)nc2c1c(=O)[nH]c(=O)n2C 3.94%
C=CCn1c(N2CCCC2)nc2c1c(=O)[nH]c(=O)n2C -1.68%
CC(=O)Nc1ccc(NC(=S)NC(=O)C2CC2)cc1 0.52%
CC(=O)Nc1ccc(NC(=O)CN2CCN(c3ccccn3)CC2)cc1 -2.22%
Cn1nc(C(=O)Nc2ccccc2N2CCCC2)c2ccccc2c1=O 1.83%
COc1ccccc1/C=c1\sc2nc(-c3ccco3)nn2c1=O 31.4%
COc1ccc(OC)c(/C=c2\sc3nc(-c4cccs4)nn3c2=O)c1 10.3%
Cc1ccc(/C=c2\sc3nc(-c4cccnc4)nn3c2=O)cc1 8.43%
O=c1nc2s/c(=C\c3ccco3)c(=O)n2nc1Cc1ccc(F)cc1 23.6% and -1.42%
COc1cccc(/C=c2\sc3nc(-c4cccs4)nn3c2=O)c1OC 21.5%
COc1ccccc1/C=C/C=c1\sc2nc(=O)c(Cc3ccccc3)nn2c1=O 26.2%
CCCOc1ccc(/C=c2\sc3nc(-c4ccco4)nn3c2=O)cc1OCC 8.17%
CCCOc1ccc(/C=c2\sc3ncnn3c2=O)cc1 3.82%
COc1ccc(/C=C2\S/C(=N/S(=O)(=O)c3cccs3)NC2=O)cc1 7.65%
CCCNC(=O)CN1C(=O)NC(CCc2ccccc2)C1=O (stereo unspecified) -6.24%
NC(=O)c1cc(S(=O)(=O)NCCCc2ccccc2)cs1 3.6%
COc1ccc(Nc2nc(C)cc(=O)[nH]2)c(OC)c1 10.4%
CCOC(=O)C1=C(N)OC2=C(C(=O)CCC2)C1c1cccs1 (stereo unspecified) 1.36%
COC(=O)C1=C(N)OC2=C(C(=O)CC(C)(C)C2)C1c1cccs1 (stereo unspecified) 12.5%
O=C(C(=NNc1ccccc1)c1ccccc1)c1ccccc1 -6.13%
Oc1ccccc1/C=N/Nc1ccccc1 3.4%
COc1cc(/C=N/N=C(/C(=O)c2ccccc2)c2ccccc2)cc(OC)c1O 1.68%
Oc1ccccc1C=NNC(=S)NN=Cc1ccccc1O -0.1%
O=C1C=CC(=O)N1CCCCCCCCCCN1C(=O)C=CC1=O -0.57%
O=S(=O)(NC1CCCC1)c1ccc(F)cc1F 21.1%
COc1ccc(C(=O)NC(C)c2nnc(SCC(=O)Nc3nc(C)cs3)n2C)cc1 (stereo unspecified) 5.71%
COc1cc(NS(=O)(=O)c2ccc(NC(=O)/C=C/c3ccc([N+](=O)[O-])cc3)cc2)ncn1 7.89%
CN1C(=O)CSC1=Nc1cccc(C(=O)O)c1 -5.13%
CN1C(=O)/C(=C/c2ccco2)SC1=Nc1ccc(N2CCOCC2)cc1 25%
CCCCn1c(N)c(N(CCC(C)C)C(=O)CSc2nnc(C)s2)c(=O)[nH]c1=O 2.42%
CC(=O)c1ccc(N2CCN(c3ccc(C(N)=O)cc3[N+](=O)[O-])CC2)cc1 15.8%
COc1ccc(N2CCN(c3ccc(C(N)=O)cc3[N+](=O)[O-])CC2)cc1 -3.87%
O=C(OCc1ccco1)c1cccnc1 -2.16%
Cc1ccc(Cc2c(-c3ccccc3)nc3cc(C)ccn23)cc1 -4.74%
CCCC(=O)Nc1nnc(Sc2ccc(N(C)C)cc2)s1 2.88%
CCC(=O)Nc1nnc(Sc2ccc(N(C)C)cc2)s1 2.99%
COCCSc1nnc(NC(=O)COC)s1 -0.26%
O=C1c2cccnc2C(Nc2cccc(F)c2)N1Cc1ccco1 (stereo unspecified) -1.27%
O=C1c2cccnc2C(Nc2ccccc2Br)N1Cc1ccco1 (stereo unspecified) 9.8%
Cc1cc(C(=O)COC(=O)c2ccc[nH]c2=O)c(C)n1C1CC1 13%
NC(=S)NNC(=O)c1cc(C(F)(F)F)cc(C(F)(F)F)c1 1.55%
Cc1ccc2[nH]cc(S(=O)(=O)c3ccc(C(C)C)cc3)c(=O)c2c1 -10.1%
CN(Cc1ccno1)C(=O)CC1C(=O)NCCN1CC(c1ccccc1)c1ccccc1 (stereo unspecified) -5.42%
Cc1ccc(NCN2C(=O)C3C4C=CC(C4)C3C2=O)cc1 (stereo unspecified) 6.77%
O=C1C2C3C=CC(C3)C2C(=O)N1CNc1ccccc1 (stereo unspecified) 2.49%
Cc1ccc(NC(=O)CSc2nc(C)c(C)c(C)n2)c([N+](=O)[O-])c1 -0.85%
CCOC(=O)C1=C(C)N=C(/N=C/N(C)C)SC1c1ccccc1 (stereo unspecified) 18.8%
O=C(O)CCc1ccc(-c2ccccc2)n1CC(=O)O 6.57%
COc1ccccc1NC(=O)Cn1c(CCC(=O)O)ccc1-c1ccccc1 -8.03%
O=S(=O)(Nc1ccc2c(c1)OCCO2)c1ccc2oc3ccccc3c2c1 -4.26%
Cc1ccc(C(=O)Nn2c(O)c(C=C3N=c4ccccc4=N3)sc2=S)cc1 0.29%
O=C(CCNC(=O)N1CC(=O)Nc2ccccc21)NCc1ccccc1Cl 2.33%
COCCN1CC(C(=O)NCc2ncccc2C)CCC1=O (stereo unspecified) 0.7%
O=c1oc2ccc([N+](=O)[O-])cc2c(N2CCOCC2)c1[N+](=O)[O-] -2.71%
COC(=O)Cc1cc(=O)n(-c2ccccc2)[nH]1 20.8%
COc1ccc(-c2cc(=O)n(-c3nc4ccccc4[nH]3)[nH]2)cc1 10.5%
COCCSc1nc2c(c(=O)[nH]c(=O)n2C)n1CCC(C)C 2.86%
Cc1ccc(N(CCO)C(=S)Nc2ccccc2)cc1 1.36%
O=C(c1cc(-c2ccccc2)nn1-c1ccccc1)N1CCN(S(=O)(=O)c2ccc(F)cc2)CC1 -4.9%
CCOC(=O)c1c(C)oc2c1c(C=NCCO)c(O)c1ccccc12 14.7%
CCOC(=O)c1c(C)oc2c1c(C=NCC1CCCO1)c(O)c1ccccc12 (stereo unspecified) 25.6%
CNS(=O)(=O)c1cccc(C(=O)OCC(=O)c2ccc3[nH]c(=O)[nH]c3c2)c1 4.94%
COc1ccccc1NC(=S)NC(NC(C)=O)C(Cl)(Cl)Cl (stereo unspecified) -2.68%
O=C(CCC(=O)N1CCN(c2ccccc2F)CC1)c1ccc(F)cc1 0.58%
Cc1cccn2c(=O)nc(SCC(=O)N3CCCCC3)nc12 -0.7%
Cc1cc(=O)n2nc(-c3ccc(C(F)(F)F)cc3)sc2n1 0.75%
CCN(CC)S(=O)(=O)c1ccc(/C=C/C(=O)Nc2ccccc2N2CCOCC2)cc1 28.5%
CCOc1ccc(/C=C/C(=O)Nc2ccc(N3CCOCC3)cc2)cc1 3.96%
CCNC(=O)COC(=O)c1ccc(S(=O)(=O)N2CCCCCC2)cc1 -4.99%
CC(C)Cc1cc(C(=O)N2CCC(N3CCC(C(=O)N4CCOCC4)CC3)CC2)n[nH]1 12.3%
CCCCN(C)C(=O)c1nc2ccccn2c1CN1CCN(c2ccccn2)CC1 -11.9%
COCCn1nnnc1C(c1cc2cc(C)ccc2[nH]c1=O)N1CCc2ccccc21 (stereo unspecified) 17%
Cc1cc(NC(=O)CSc2nnc(Cc3cccn3C)n2CCc2ccccc2)no1 24.2%
CC1(C)Cc2cccc(OCC(=O)OCc3nnc(-c4ccccc4)o3)c2O1 -2.78%
CC(/C=N/NC(=O)Cc1cccs1)=C\c1ccco1 12.2%
C/C(=N\NC(=O)Cc1cccn1C)c1ccco1 20.2%
CC(=O)Nc1ccc2c(c1)nc(C)n2-c1ccccc1 -9.18%
O=C1CC(c2ccc(O)cc2)Oc2cc(O)cc(O)c21 (stereo unspecified) 10.3%
O=C1C[C@@H](c2ccc(O)cc2)Oc2cc(O)cc(O)c21 2.93%
Cc1n[nH]c(C)c1S(=O)(=O)N(C)Cc1ccco1 0%
CCC(=O)c1ccc(OCC(=O)OCC(=O)N2c3ccccc3NC(=O)C2(C)C)cc1 0.69%
Cc1noc(C)c1COc1ccc(C(=O)OCC(=O)N2CC(=O)Nc3ccccc32)cc1 2.4%
CS(=O)(=O)N(CC(=O)N1CCCCCC1)c1ccc2c(c1)OCCO2 0.11%
CCC(=O)Nc1nc2ccc([N+](=O)[O-])cc2s1 1.71%
COc1ccc(OC)c(NC(=O)NCc2cccnc2)c1 -1.39%
COc1ccc(C)cc1NC(=O)NCc1ccc(F)cc1 7.92%
O=C(CCNC(=O)c1ccc(Cl)cc1)NCc1ccccc1Cl -1.5%
COc1cccc(-c2c3c([nH]c(=O)c2C#N)CCc2cc(OC)ccc2-3)c1 -2.14%
CCCCN1CC(COCc2ccccc2)Oc2cc(Br)ccc2S1(=O)=O (stereo unspecified) -3.27%
CCC(C(=O)OCC(=O)Nc1ccc(F)cc1)c1ccccc1 (stereo unspecified) 11.7%
CCC(C(=O)OCC(=O)Nc1ccc(C(N)=O)cc1)c1ccccc1 (stereo unspecified) -11.4%
CCSc1nnc(NC(=O)[C@@H](NC(=O)c2ccccc2F)C(C)C)s1 -8.51%
